Test [1] concerns the target T1, Serine/threonine-protein kinase TBK1 (Homo sapiens) (UniProt Q9UHD2).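 Also: values are mean inhibition of TBK1, screened as part of the GSK published kinase inhibitor set.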
T1 sequence (whole entry): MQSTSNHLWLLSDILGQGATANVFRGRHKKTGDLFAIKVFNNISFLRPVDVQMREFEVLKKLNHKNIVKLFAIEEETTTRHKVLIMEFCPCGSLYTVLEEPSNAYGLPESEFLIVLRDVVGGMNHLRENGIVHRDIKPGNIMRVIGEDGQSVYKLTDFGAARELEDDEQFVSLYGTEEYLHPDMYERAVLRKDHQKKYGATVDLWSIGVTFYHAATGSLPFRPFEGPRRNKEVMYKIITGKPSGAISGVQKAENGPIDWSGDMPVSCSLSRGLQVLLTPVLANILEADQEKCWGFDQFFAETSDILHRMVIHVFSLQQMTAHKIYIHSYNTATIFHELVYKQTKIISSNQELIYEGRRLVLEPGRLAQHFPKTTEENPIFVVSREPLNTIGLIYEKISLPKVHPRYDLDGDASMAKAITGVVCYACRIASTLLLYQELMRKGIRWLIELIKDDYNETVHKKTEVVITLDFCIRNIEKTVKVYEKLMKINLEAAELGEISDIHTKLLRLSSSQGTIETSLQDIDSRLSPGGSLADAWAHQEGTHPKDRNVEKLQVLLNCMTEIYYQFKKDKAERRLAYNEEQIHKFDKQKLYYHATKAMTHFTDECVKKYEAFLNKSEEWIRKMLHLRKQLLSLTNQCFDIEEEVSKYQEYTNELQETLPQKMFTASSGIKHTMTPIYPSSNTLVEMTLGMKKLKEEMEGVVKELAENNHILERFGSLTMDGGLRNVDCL
The following applies: at 1 µM.

The target in test [2] is T2, Testis-specific serine/threonine-protein kinase 1 (Homo sapiens) (UniProt Q9BXA7).
T2 sequence (whole entry): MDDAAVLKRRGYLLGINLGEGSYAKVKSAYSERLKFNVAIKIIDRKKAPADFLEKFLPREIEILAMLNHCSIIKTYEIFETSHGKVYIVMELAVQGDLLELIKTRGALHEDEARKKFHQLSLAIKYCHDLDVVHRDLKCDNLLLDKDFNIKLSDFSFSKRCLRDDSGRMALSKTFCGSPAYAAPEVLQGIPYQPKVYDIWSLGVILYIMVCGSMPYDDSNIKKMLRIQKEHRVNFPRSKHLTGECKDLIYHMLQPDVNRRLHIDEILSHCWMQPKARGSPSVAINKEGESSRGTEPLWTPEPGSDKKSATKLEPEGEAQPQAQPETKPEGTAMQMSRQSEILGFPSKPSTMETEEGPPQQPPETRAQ
As to conditions: at 0.1 µM.

In test [3] the target is T2, Testis-specific serine/threonine-protein kinase 1 (Homo sapiens). The following applies: at 1 µM.
In test [4] the target is T3, Testis-specific serine/threonine-protein kinase 2 (Homo sapiens) (UniProt Q96PF2).
T3 sequence (whole entry): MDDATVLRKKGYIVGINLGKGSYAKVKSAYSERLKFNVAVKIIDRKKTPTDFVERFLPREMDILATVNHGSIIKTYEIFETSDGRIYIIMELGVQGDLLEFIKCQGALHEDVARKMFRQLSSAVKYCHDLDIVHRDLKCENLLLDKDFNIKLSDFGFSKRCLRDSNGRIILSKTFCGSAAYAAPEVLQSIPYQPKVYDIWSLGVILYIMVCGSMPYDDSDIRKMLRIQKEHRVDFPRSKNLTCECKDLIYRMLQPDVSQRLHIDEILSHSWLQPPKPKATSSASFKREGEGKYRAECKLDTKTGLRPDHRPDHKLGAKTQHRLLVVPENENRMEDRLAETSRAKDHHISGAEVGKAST
As to conditions: at 0.1 µM.

Test [5] has as its target T3, Testis-specific serine/threonine-protein kinase 2 (Homo sapiens). The following applies: at 1 µM.
Test [6] addresses Casein kinase I isoform alpha (Homo sapiens) (UniProt P48729). The following applies: at 0.1 µM.
For test [7] the target is unchanged. As to conditions: at 1 µM.
The target in test [8] is Casein kinase I isoform gamma-1 (Homo sapiens) (UniProt Q9HCP0). The following applies: at 0.1 µM.
Chain of Casein kinase I isoform gamma-1 (Homo sapiens) (Q9HCP0 whole entry, looked up, canonical isoform): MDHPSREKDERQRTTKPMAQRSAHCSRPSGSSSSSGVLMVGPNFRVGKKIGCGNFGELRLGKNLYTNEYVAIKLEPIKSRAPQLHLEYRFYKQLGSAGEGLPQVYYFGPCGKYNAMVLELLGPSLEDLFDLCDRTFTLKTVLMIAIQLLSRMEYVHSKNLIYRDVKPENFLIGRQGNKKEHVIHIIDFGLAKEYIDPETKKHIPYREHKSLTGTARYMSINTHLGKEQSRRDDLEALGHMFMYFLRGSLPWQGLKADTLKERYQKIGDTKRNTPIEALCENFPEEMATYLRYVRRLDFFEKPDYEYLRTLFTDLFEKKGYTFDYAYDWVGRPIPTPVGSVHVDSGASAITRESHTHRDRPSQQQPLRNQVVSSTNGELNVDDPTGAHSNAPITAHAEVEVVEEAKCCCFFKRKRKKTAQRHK
Test [9] has the same target. As to conditions: at 1 µM.
Test [10] addresses Casein kinase I isoform gamma-2 (Homo sapiens) (UniProt P78368). The following applies: at 0.1 µM.

Chain of Casein kinase I isoform gamma-2 (Homo sapiens) (P78368 whole entry, looked up, canonical isoform): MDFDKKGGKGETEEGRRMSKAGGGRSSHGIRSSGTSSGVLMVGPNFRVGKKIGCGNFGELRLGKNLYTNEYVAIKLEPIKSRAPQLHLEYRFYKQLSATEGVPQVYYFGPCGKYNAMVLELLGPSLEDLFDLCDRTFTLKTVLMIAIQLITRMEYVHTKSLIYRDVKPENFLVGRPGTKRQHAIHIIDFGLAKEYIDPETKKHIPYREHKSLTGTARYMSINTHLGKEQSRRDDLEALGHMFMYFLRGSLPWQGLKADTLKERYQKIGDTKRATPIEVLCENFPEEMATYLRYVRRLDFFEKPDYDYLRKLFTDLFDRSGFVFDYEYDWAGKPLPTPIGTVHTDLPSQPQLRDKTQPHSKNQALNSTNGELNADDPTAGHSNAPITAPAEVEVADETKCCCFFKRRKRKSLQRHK
Chain of Casein kinase I isoform alpha (Homo sapiens) (P48729 2-337 limits assumed): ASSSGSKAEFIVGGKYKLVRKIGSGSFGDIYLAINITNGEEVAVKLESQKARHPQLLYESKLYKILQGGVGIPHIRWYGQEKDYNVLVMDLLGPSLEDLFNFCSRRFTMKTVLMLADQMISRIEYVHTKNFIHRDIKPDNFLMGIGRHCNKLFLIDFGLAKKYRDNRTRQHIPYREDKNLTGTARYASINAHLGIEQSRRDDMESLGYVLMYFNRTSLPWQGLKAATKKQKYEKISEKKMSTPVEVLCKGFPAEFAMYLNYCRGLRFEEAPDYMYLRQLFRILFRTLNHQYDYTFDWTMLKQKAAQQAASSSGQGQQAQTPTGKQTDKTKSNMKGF

For `COc1cccc(COc2cc(-n3cnc4ccccc43)sc2C(N)=O)c1`, the inhibition in test [1] was 1.53%; in test [2] it was -0.31%; in test [3] it was -0.86%; in test [4] it was 0.72%; in [5] it was -0.49%; in test [6], -2.17%. Besides, the inhibition in [7] was -2.7%; in test [8], 1.18%; in test [9] it was 2.68%; in [10], 2.02%.

For the molecule `Nc1nonc1-c1nc2cnccc2n1C1CCCCC1`, the inhibition was 24.8% in test [1]; 0.17% in test [2]; 6.12% in test [3]; -1.12% in test [4]; -2.07% in [5]; -1.01% in test [6]. In addition, the inhibition in test [7] was -0.02%; in [8], -2.65%; in [9] it was -0.45%; in test [10] it was -2.61%.

On to `Cc1cc(-c2ccco2)cc(C)c1/C=C/c1cncc(-c2nn[nH]n2)c1`, for which the inhibition came out at 2.37% in test [1]; 1.7% in test [2]; 2.37% in [3]; 1.46% in test [4]; 0.42% in [5]; 1.02% in test [6]. Also, the inhibition in test [7] was -0.59%; in [8], 1.01%; in test [9] it was 1.56%; in test [10], 0.62%.

Take `NS(=O)(=O)c1ccc(N/C=C2\C(=O)Nc3ccc4ncsc4c32)cc1`: the inhibition in test [1] is 46.7%; in test [2], 5.24%; in test [3] it was 19.4%; in [4], 1.13%; in test [5], 2.94%; in test [6], 3.99%. Also, the inhibition in test [7] came to 14.7%; in test [8], 4.38%; in test [9], 9.59%; in test [10] it was 2.65%.

For the molecule `CCn1c(-c2nonc2N)nc2c(C#CC(C)(C)O)ncc(OC[C@@H]3CCCN3)c21`, the inhibition in test [1] was 41.2%; in [2], 20.6%; in test [3] it was 70.4%; in test [4] it was 4.9%; in test [5] it was 2.67%; in [6] it was -1.71%. Besides, the inhibition was -2.58% in test [7], 1.04% in [8], 2.69% in test [9] and 1.05% in [10].

As to `NC(=O)c1sc(-n2cnc3cc(C(F)(F)F)ccc32)cc1OCc1ccccc1Br`, the inhibition in [1] worked out at 1.3%; in test [2], 2.93%; in [3], 3.05%; in test [4], 2.48%; in test [5], 1.1%; in test [6], 1.1%. Also, the inhibition in test [7] is -0.24%; in test [8], 1.09%; in [9], -0.28%; in [10], 0.61%.

Turning to `CCn1c(-c2nonc2N)nc2c(C#CCN)ncc(OCCCN)c21`, the inhibition is 4.32% in test [1]; -0.75% in test [2]; 11.3% in [3]; -0.97% in [4]; 4.75% in test [5]; 1.05% in test [6]. In addition, the inhibition in test [7] is -3.92%; in test [8] it was -2.42%; in test [9], -2.61%; in [10], -0.29%.

As to `COc1cc2c(cc1Nc1nc(Nc3ccsc3C(N)=O)c3cc[nH]c3n1)N(C(=O)CN(C)C)CCC2`, the inhibition in test [1] was 25%; in test [2] it was 92.3%; in test [3], 95.5%; in test [4] it was 59.4%; in test [5], 91.2%; in [6], -0.45%. The inhibition in [7] is 4.2%; in test [8], -0.49%; in test [9], 5.86%.

Consider `CCn1c(-c2nonc2N)nc2c(C#CC(C)(C)O)nc(O[C@@H](CN)c3ccccc3)cc21`, for which the inhibition was 68% in test [1]; 85.5% in test [2]; 95.6% in test [3]; 1.41% in test [4]; 14.8% in test [5]; 1.59% in test [6]. Further, the inhibition in test [7] is 4.15%; in test [8] it was -0.58%; in test [9], 7.01%; in test [10] it was -0.78%.

Take `COc1cccc(-n2ncc3c(N/N=C/c4ccncc4)ncnc32)c1`: the inhibition came out at 13.1% in test [1]; 4.13% in test [2]; 5.05% in test [3]; 1.6% in test [4]; 2.48% in test [5]; 6.11% in [6]. The inhibition in test [7] worked out at 11.2%; in test [8], 3.65%; in [9], 7.48%; in test [10], 3.26%.

In the case of `COc1cc(C=NNc2ncnc3c2cnn3Cc2ccccc2)ccc1O`, the inhibition was 3.75% in test [1]; -3.19% in [2]; -2.62% in [3]; -2.34% in test [4]; -2.56% in test [5]; -0.09% in test [6]. For the same molecule, the inhibition was -4.3% in test [7], -3.34% in [8], -3.33% in test [9] and -2.95% in test [10].

On to `Fc1ccc(-c2ncn(C3CCNCC3)c2-c2ccnc(Oc3ccccc3)n2)cc1`, for which the inhibition in test [1] amounted to 2.78%; in [2], 2.36%; in [3] it was 1.65%; in test [4], 0.82%; in test [5] it was 0.7%; in [6], 4.72%. In addition, the inhibition was 30.9% in [7], -1.52% in [8], 4.5% in [9] and -1.96% in [10].

On to `NS(=O)(=O)c1ccc(-c2ccc3c(NC(=O)C4CC4)n[nH]c3c2)cc1`, for which the inhibition in test [1] was 3.1%; in [2] it was 0.11%; in test [3], -0.04%; in test [4], 1.09%; in [5], -2.52%; in test [6], 6.65%. For the same molecule, the inhibition in test [7] was 2.79%; in test [8], 1.56%; in test [9], 2.58%; in test [10], 1%.

`CCn1c(-c2nonc2N)nc2c(C#CC(C)(C)O)ncc(OCC3CCNCC3)c21`: the inhibition in test [1] was found to be 44.7%; in test [2], 24.4%; in [3], 73%; in test [4] it was 2.77%; in test [5], 5.17%; in test [6], 4.15%. For the same molecule, the inhibition is 4.34% in test [7], -0.98% in test [8], 0.65% in [9] and -1.19% in [10].
